Measurements taken from PubChem BioAssay (NCATS).
Results filed as inconclusive are left out. Activity calls are given as the source filed them. Unless noted, the call rests on the fitted dose curve.

Key:
[1] = target: Parathyroid hormone/parathyroid hormone-related peptide receptor (Homo sapiens) (UniProt Q03431); experiment: qHTS for PTHR1 Agonists: Optimization Screen against the NCGC LOPAC library (AID 1347079; active means well fitted curve in the direction sought with a large enough effect; an effect the other way counts as inactive or inconclusive;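 further: GloSensor cAMP luminescence in HEK-293 GP2 cells expressing human PTHR1 with IBMX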)
How it was run: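 Agonist readout: GloSensor cAMP luminescence, read after 15 min at room temperature. HEK-293-derived GP2 line carries PTHR1; compounds tested as a titration for 1 hr at 37C in presence of IBMX. M-PTH (1-15) served as control.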

[2] = qHTS for Inhibitors of the Functional Ribonucleoprotein Complex (vRNP) of Lassa (LASV) Arenavirus: LASV Primary Screen - GLuc reporter signal (AID 1347082; calls by dose curve; tested in HEK293 reporter line; further: series mostly up to about 57 µM; nearly all actives have a fitted effect of over 60% in size)
[3] = qHTS for Inhibitors of the Functional Ribonucleoprotein Complex (vRNP) of Lassa (LASV) Arenavirus: Viability assay - alamar blue signal for LASV Primary Screen (AID 1347083; calls by dose curve; tested in HEK293 reporter line; further: series mostly up to about 57 µM; nearly all actives have a fitted effect of over 80% in size)
[4] = qHTS for Inhibitors of the Functional Ribonucleoprotein Complex (vRNP) of Lymphocytic Choriomeningitis Arenaviruses (LCMV): Viability assay - alamar blue signal for LCMV Primary Screen (AID 1347085; calls by dose curve; tested in HEK293 reporter line; further: series mostly up to about 57 µM; nearly all actives have a fitted effect of over 80% in size)
[5] = target: Nucleoprotein (Lymphocytic choriomeningitis virus (strain Armstrong)) (UniProt P09992); experiment: qHTS for Inhibitors of the Functional Ribonucleoprotein Complex (vRNP) of Lymphocytic Choriomeningitis Arenaviruses (LCMV): LCMV Primary Screen - GLuc reporter signal (AID 1347086); further: series mostly up to about 57 µM; nearly all actives have a fitted effect of over 70% in size
[6] = qHTS of pediatric cancer cell lines to identify multiple opportunities for drug repurposing: Primary screen for DAOY cells (AID 1347090; active means well fitted curve in the direction sought with a large enough effect; an effect the other way counts as inactive or inconclusive; further: potency means the concentration at half of the fitted maximal effect; nearly all actives have a fitted effect of over 55% in size)
How it was run: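 Viability measured as metabolically active cells via CellTiter-Glo luminescence following 48 hours of compound exposure, 11-point dilutions in confirmatory testing. 500-1,000 cells/well plated 5 hours before dosing; controls were DMSO and 2.3 µM bortezomib.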

[7] = qHTS of pediatric cancer cell lines to identify multiple opportunities for drug repurposing: Primary screen for A673 cells (AID 1347092; active means well fitted curve in the direction sought with a large enough effect; an effect the other way counts as inactive or inconclusive; further: potency means the concentration at half of the fitted maximal effect; nearly all actives have a fitted effect of over 45% in size)
How it was run: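 48 h compound exposure, A673, 500-1,000 cells/well, 37 degrees C/5% CO2. MIPE: 11-point, 0.78 nM-46 µM; NPC: 8-point, 0.59 nM-46 µM (final). Readout CellTiter-Glo luminescence after 15 min RT.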

[8] = qHTS of pediatric cancer cell lines to identify multiple opportunities for drug repurposing: Primary screen for SK-N-MC cells (AID 1347093; active means well fitted curve in the direction sought with a large enough effect; an effect the other way counts as inactive or inconclusive; further: potency means the concentration at half of the fitted maximal effect)
How it was run: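 Metabolically active cells were quantified by ATP-dependent luminescence (CellTiter-Glo, 15 min at room temperature) following 48 h treatment. Cells had been plated at 500-1,000 per well and settled for 5 h beforehand.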

[9] = qHTS of pediatric cancer cell lines to identify multiple opportunities for drug repurposing: Primary screen for BT-37 cells (AID 1347094; active means well fitted curve in the direction sought with a large enough effect; an effect the other way counts as inactive or inconclusive; further: potency means the concentration at half of the fitted maximal effect)
How it was run: (§1)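 CRCs from 8- or 11-point titrations (lowest final 0.59 nM NPC, 0.78 nM MIPE). Cell viability: CellTiter-Glo after 48 h incubation, 15 min room-temperature development, luminescence imaging.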

[10] = qHTS of pediatric cancer cell lines to identify multiple opportunities for drug repurposing: Primary screen for U-2 OS cells (AID 1347096; active means well fitted curve in the direction sought with a large enough effect; an effect the other way counts as inactive or inconclusive; further: potency means the concentration at half of the fitted maximal effect; nearly all actives have a fitted effect of over 50% in size)
How it was run: (§2)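 Viability after 48 h compound treatment at 37C, 500-1,000 cells/well, read as ATP luminescence with CellTiter-Glo. Primary screens used 11-point (MIPE, 0.78 nM-46 µM) or 8-point (NPC, 0.59 nM-46 µM) final concentrations; follow-up screens used 11-point dilutions.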

[11] = qHTS of pediatric cancer cell lines to identify multiple opportunities for drug repurposing: Primary screen for Saos-2 cells (AID 1347097; active means well fitted curve in the direction sought with a large enough effect; an effect the other way counts as inactive or inconclusive; further: potency means the concentration at half of the fitted maximal effect; nearly all actives have a fitted effect of over 40% in size); details: Saos-2 viability, CellTiter-Glo ATP luminescence, 48 h
How it was run: as §1

[12] = qHTS of pediatric cancer cell lines to identify multiple opportunities for drug repurposing: Primary screen for SK-N-SH cells (AID 1347098; active means well fitted curve in the direction sought with a large enough effect; an effect the other way counts as inactive or inconclusive; further: potency means the concentration at half of the fitted maximal effect; nearly all actives have a fitted effect of over 65% in size)
How it was run: (§3)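 Cells (500-1,000/well) rested 5 h, then received compounds for 48 h; metabolically active cells were measured by CellTiter-Glo luminescence. Final concentrations spanned up to 46 µM (MIPE, 11-point) or 0.59 nM-46 µM (NPC, 8-point) in primary screens, 11-point in follow-ups.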

[13] = qHTS of pediatric cancer cell lines to identify multiple opportunities for drug repurposing: Primary screen for NB1643 cells (AID 1347099; active means well fitted curve in the direction sought with a large enough effect; an effect the other way counts as inactive or inconclusive; further: potency means the concentration at half of the fitted maximal effect; nearly all actives have a fitted effect of over 50% in size)
How it was run: as §1

[14] = qHTS of pediatric cancer cell lines to identify multiple opportunities for drug repurposing: Primary screen for BT-12 cells (AID 1347101; active means well fitted curve in the direction sought with a large enough effect; an effect the other way counts as inactive or inconclusive; further: potency means the concentration at half of the fitted maximal effect; nearly all actives have a fitted effect of over 25% in size)
How it was run: as §3

[15] = qHTS of pediatric cancer cell lines to identify multiple opportunities for drug repurposing: Primary screen for Rh18 cells (AID 1347102; active means well fitted curve in the direction sought with a large enough effect; an effect the other way counts as inactive or inconclusive; further: potency means the concentration at half of the fitted maximal effect; nearly all actives have a fitted effect of over 65% in size)
How it was run: as §2

Measured: Potency

Chain of Nucleoprotein (Lymphocytic choriomeningitis virus (strain Armstrong)) (P09992 whole entry, looked up): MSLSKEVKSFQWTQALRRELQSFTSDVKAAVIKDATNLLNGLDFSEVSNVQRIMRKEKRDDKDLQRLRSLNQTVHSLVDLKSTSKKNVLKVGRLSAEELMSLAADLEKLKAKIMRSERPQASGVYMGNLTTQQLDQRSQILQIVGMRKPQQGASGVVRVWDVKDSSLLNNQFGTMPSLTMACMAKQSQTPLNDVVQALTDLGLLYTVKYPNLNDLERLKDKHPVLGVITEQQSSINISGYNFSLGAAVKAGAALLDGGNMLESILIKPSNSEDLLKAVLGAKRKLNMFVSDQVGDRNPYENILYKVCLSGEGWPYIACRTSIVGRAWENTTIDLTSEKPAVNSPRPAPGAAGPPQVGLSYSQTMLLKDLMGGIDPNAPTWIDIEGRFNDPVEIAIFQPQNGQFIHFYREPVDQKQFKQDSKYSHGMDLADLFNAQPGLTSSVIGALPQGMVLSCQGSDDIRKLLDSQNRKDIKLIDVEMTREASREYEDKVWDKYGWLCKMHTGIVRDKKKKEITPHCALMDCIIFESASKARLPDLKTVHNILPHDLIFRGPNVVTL
Chain of Parathyroid hormone/parathyroid hormone-related peptide receptor (Homo sapiens) (Q03431 whole entry, looked up): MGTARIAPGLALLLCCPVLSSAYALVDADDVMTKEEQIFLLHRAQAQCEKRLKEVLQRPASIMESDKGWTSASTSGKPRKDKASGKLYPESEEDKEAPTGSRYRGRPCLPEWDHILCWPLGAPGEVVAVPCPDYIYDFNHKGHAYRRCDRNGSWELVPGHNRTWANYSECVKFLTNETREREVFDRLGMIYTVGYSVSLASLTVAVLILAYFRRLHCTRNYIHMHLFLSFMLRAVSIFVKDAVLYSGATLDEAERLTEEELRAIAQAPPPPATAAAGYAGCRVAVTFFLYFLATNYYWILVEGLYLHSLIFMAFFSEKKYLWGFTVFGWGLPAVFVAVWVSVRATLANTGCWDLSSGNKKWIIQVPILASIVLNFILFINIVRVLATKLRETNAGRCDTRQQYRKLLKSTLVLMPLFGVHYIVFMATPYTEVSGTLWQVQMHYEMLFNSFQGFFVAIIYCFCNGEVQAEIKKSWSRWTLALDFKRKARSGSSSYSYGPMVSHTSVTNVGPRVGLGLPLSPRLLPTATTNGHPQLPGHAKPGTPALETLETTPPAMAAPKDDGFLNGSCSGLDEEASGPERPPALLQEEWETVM

COc1ccc2[nH]c3c(c2c1)CCNC3
inactive: [1] | [2] | [3] | [4] | [5]

O=P(O)(O)C(Cl)(Cl)P(=O)(O)O
inactive: [2] | [3] | [4] | [5]

O=C(O)c1cc[c]([Hg][Cl])cc1
inactive: [1] | [2] | [3] | [4] | [5]

COC1=CC=C2[C@H]3Cc4ccc(OC)c5c4[C@@]2(CCN3C)[C@H]1O5
inactive: [3] | [4] | [5]

O[C@H]1[C@H]2[C@H](O)CCCN2C[C@H]1O
inactive: [2] | [3] | [4] | [5]

NC(=O)c1cc(N2CC2)c([N+](=O)[O-])cc1[N+](=O)[O-]
inactive: [1] | [2] | [3] | [5]

C[CH2][Hg][S]c1ccccc1C(=O)O
inactive: [2] | [3] | [4] | [5]
active: [6] 2.66 µM | [7] 0.841 µM | [8] 0.668 µM | [9] 12.3 µM | [10] 6.68 µM | [11] 0.841 µM | [12] 3.07 µM | [13] 2.37 µM | [14] 3.47 µM | [15] 4.73 µM

Oc1ccc2c3c1O[C@H]1c4oc5ccccc5c4C[C@@]4(O)C(C2)N(CC2CC2)CCC314 (stereo not given in full)
inactive: [1] | [3] | [4]

CC(C)CC(NP(=O)(O)O[C@@H]1O[C@@H](C)[C@H](O)[C@@H](O)[C@H]1O)C(=O)NC(Cc1c[nH]c2ccccc12)C(=O)O (stereo not given in full)
inactive: [2] | [3] | [4] | [5]

CC1=C2C[C@H]3[C@@H](CC=C4C[C@@H](O)CC[C@@]43C)[C@@H]2CC[C@]12O[C@@H]1C[C@H](C)CN[C@H]1[C@H]2C
inactive: [2] | [3] | [4] | [5]

O=C/C=C/c1ccccc1
inactive: [2] | [3] | [4] | [5]

C/C(O)=C(\C#N)C(=O)Nc1cc(Br)ccc1Br
inactive: [1] | [2] | [3] | [4] | [5]

COc1ccc2c(c1O)-c1cccc3c1[C@@H](C2)N(C)CC3
inactive: [1] | [2] | [3] | [4] | [5]

O=c1c2ccccc2[se]n1-c1ccccc1
inactive: [1] | [2] | [3] | [4] | [5]

CN(C)[C@@H]1C(=O)C(C(N)=O)=C(O)[C@@]2(O)C(=O)C3=C(O)c4c(O)ccc(Cl)c4[C@@](C)(O)[C@H]3C[C@@H]12
inactive: [2] | [3] | [4] | [5]

COc1ccc2c(c1)[C@@]13CCCC[C@H]1[C@@H](C2)NCC3
inactive: [1] | [2] | [3] | [4] | [5]

COc1ccc2c(c1)c(CCN1CCOCC1)c(C)n2C(=O)c1cccc(Cl)c1Cl
inactive: [2] | [3]

CCCCCCC(C)(C)c1ccc([C@@H]2C[C@H](O)CC[C@H]2CCCO)c(O)c1
inactive: [1] | [2] | [4]

CN(N=O)c1ccc(O)c(O)c1
inactive: [1] | [2] | [3] | [4] | [5]

N#C/C(=C/c1ccc(O)c(O)c1)C(N)=S
inactive: [2] | [3] | [4] | [5]

C[N+]1(C)[C@@H]2CC(OC(=O)[C@H](CO)c3ccccc3)C[C@H]1[C@H]1O[C@@H]12 (stereo not given in full)
inactive: [2] | [3] | [4] | [5]

C[N+]1(C)CCC(OC(=O)C(c2ccccc2)c2ccccc2)CC1
inactive: [2] | [3] | [4] | [5]

C=CCN1CC[C@]23c4c5ccc(O)c4O[C@@H]2/C(=N/N=C2\CC[C@@]4(O)C6Cc7ccc(O)c8c7[C@@]4(CCN6CC=C)[C@@H]2O8)CC[C@@]3(O)C1C5
inactive: [1] | [2] | [3] | [4] | [5]

C[C@@H]1O[C@H](C[N+](C)(C)C)CS1
inactive: [1] | [2] | [3] | [4] | [5]

C=CCN1CCc2cccc3c2[C@H]1Cc1ccc(O)c(O)c1-3
inactive: [1] | [2] | [3] | [4] | [5]

NC(N)=NOCC[C@H](N)C(=O)O
inactive: [1] | [2] | [3] | [4] | [5]

CC1OC1P(=O)(O)O (stereo not given)
inactive: [2] | [3] | [4] | [5]

C[Se]C[C@H](N)C(=O)O
inactive: [1] | [2] | [3] | [4] | [5]

C=CCN(C1=NCCN1)c1c(Cl)cccc1Cl
inactive: [1] | [2] | [3] | [4] | [5]

CCN(CC)c1ncnc2c1ncn2[C@@H]1O[C@H](COP(=O)(O)OP(=O)(O)C(Br)(Br)P(=O)(O)O)[C@@H](O)[C@H]1O
inactive: [2] | [3] | [4] | [5]

CN1[C@H]2CC[C@@H]1[C@@H](C(=O)O)[C@@H](OC(=O)c1ccccc1)C2
inactive: [2] | [3] | [4] | [5]

CN[C@H]1C[C@@H](N)[C@H](O)[C@@H](O[C@@H]2O[C@H](CO)[C@H](O)[C@@H]3OC4(O[C@H]23)O[C@H](C(N)CO)[C@H](O)[C@H](O)[C@H]4O)[C@@H]1O (stereo not given in full)
inactive: [2] | [3] | [4] | [5]

C[C@]12C=CC(=O)C=C1CC[C@@H]1[C@@H]2CC[C@]2(C)OC(=O)CC[C@@H]12
inactive: [2] | [3] | [4] | [5]
